The values that follow come from PubChem BioAssay (NCATS).

Where “and” joins values, the source holds several entries; their conditions need not be identical. Identical values can stand only once. Results filed as inconclusive are left out. Calls of active or inactive are those of the source. Unless noted, calls come from the whole dose curve; as a rule, active = well fitted curve in the direction sought with a large enough effect; inconclusive = small, poorly fitted or top-dose-only effect, or another doubt; inactive = no such curve, though single readings can be large; an effect the other way counts as inactive or inconclusive. Bridge positions count the residues as written; N and C are the ends. Square brackets hold non-standard residues; d marks the D form. Peptide text beside a SMILES is read from it. * marks the point of attachment. Octanoyl(6-Me) = CCC(C)CCCCC(=O)*; Dab = NCC[CH](N)C(=O)O

Assay [1] deals with Estrogen receptor (Homo sapiens) (UniProt P03372). The experiment in a line: qHTS assay for small molecule agonists of estrogen receptor alpha signaling (AID 588514; calls by dose curve;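 note: 0% = vehicle only and 100% = reference agonist; nearly all actives have a fitted effect of over 70% in size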). In a few lines:
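EC50 and efficacy came from Hill fits of beta-lactamase reporter signal (CCF4 dye, 2 h at room temperature) scaled between DMSO and 20 nM 17-beta-estradiol. Agonist mode: HEK293 ER-alpha-UAS-bla cells in charcoal/dextran-stripped serum medium, 18 h compound exposure at 37 C.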
In general terms: Quantitative high-throughput screening tests each substance at several concentrations.

Assay [2] has as its target Glucocorticoid receptor (Homo sapiens) (UniProt P04150). Put plainly: qHTS assay for small molecule agonists of glucocorticoid receptor signaling (AID 588532; active = well fitted curve in the direction sought with a large enough effect in the signal ratio, with a control signal flat; the % refers to the signal ratio;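 note: 100% = dexamethasone at 0.1 µM and 0% = DMSO only wells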). To be noted: HeLa MMTV-bla, beta-lactamase ratio, agonist, 18 h; stronger effect = higher value; percent of dexamethasone control, DMSO zero. In a few lines:
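HeLa GRE-bla reporter cells; 18 h compound exposure at 37 C; 2 h CCF4 loading at room temperature; fluorescence at 460 and 530 nm; EC50 by Hill equation.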

Assay [3] shares this target. Put plainly: qHTS assay for small molecule antagonists of glucocorticoid receptor signaling (AID 588533; active = well fitted inhibition curve with a large enough effect in the signal ratio, with a control signal flat, not every such curve was filed as active; the % refers to the signal ratio; note: % is set by controls: 0 for no effect and ±100 for the full control effect). In a few lines:
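Antagonist-mode qHTS: compound titrations added to GRE-bla HeLa cells, then dexamethasone 2 nM final; 18 h, 37 C. CCF4 FRET fluorescence normalized to dexamethasone and DMSO; IC50 from Hill fit.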

Assay [4] in a line: qHTS assay for small molecule antagonists of peroxisome proliferator-activated receptor delta signaling (AID 588535; active = well fitted inhibition curve with a large enough effect in the signal ratio, with a control signal flat, not every such curve was filed as active; the % refers to the signal ratio;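 for max response: cells co-treated with a PPAR-delta agonist as stimulator during compound exposure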). To be noted: HEK293T PPARd-UAS-bla, beta-lactamase FRET ratio, 18 h; 460 nm channel. In a few lines: (§1)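 Fluorescence from CCF4-loaded GeneBLAzer PPAR-delta-UAS-bla HEK293T cells (2 hrs RT loading) quantified reporter inhibition after an 18 hr, 37 C compound exposure across a titration.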

The target in assay [5] is Peroxisome proliferator-activated receptor delta (Homo sapiens) (UniProt Q03181). The description is as above. In a few lines:
as §1

For assay [6], the target named is Nuclear receptor ROR-gamma (Homo sapiens) (UniProt P51449). Put plainly: qHTS assay for small molecule antagonists of the retinoid-related orphan receptor gamma (ROR-gamma) signaling pathway (AID 651802).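 Note: CHO cells with doxycycline-induced ROR-gamma expression; luciferase reporter luminescence driven by ROR response element; % is set by controls: 0 for no effect and ±100 for the full control effect; nearly all actives have a fitted effect of over 60% in size.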 In a few lines:
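Luminescence (One-Glo, 30 min RT) measured 16 h after compound addition and doxycycline induction at 37C. Reporter: RORE-luciferase under TET-inducible ROR-gamma in CHO cells.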

Assay [7] can be described thus: S16 Schwann cell viability assay (CellTiter-Glo assay) (AID 624031). Note: nearly all actives have a fitted effect of over 70% in size. Note: potency is the fitted concentration of half-maximal effect. In a few lines:
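Untransfected S16 rat Schwann cells; compound 24 h, 37 °C/5% CO2; CellTiter-Glo ATP luminescence. % activity vs no-cell wells and DMSO controls (0%); concentration-effect curves classed by r2, response magnitude, activity.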
(Cellular ATP, detected with luciferase, serves as a proxy for viable cell number.)

Assay [8] can be described thus: S16 Schwann cell PMP22 intronic element beta-lactamase assay (AID 624044; calls by dose curve; note: nearly all actives have a fitted effect of over 15% in size; note: potency is the fitted concentration of half-maximal effect). In a few lines: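 Beta-lactamase reporter under a PMP22 intronic regulatory element in stable S16 rat Schwann cells; 24 h compound exposure. 460 nm blue signal normalized between DMSO (0%) and potassium clavulanate, with 535 nm FRET tracking viability; curves classed by r2 and response.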
Assay [9] has as its target Vitamin D3 receptor (Homo sapiens) (UniProt P11473). The experiment in a line: qHTS assay for small molecule antagonists of vitamin D receptor signaling (AID 588541; calls by dose curve;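 note: receptor activated by calcitriol during compound treatment; % is set by controls: 0 for no effect and ±100 for the full control effect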). In a few lines:
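VDR-UAS-bla HEK293T cells in 2% charcoal-stripped FBS were stimulated with 1-alpha,25-dihydroxyvitamin D3 (3 nM final) plus compound for 16 h at 37 C. The beta-lactamase CCF4 readout was normalized to 50 nM agonist and DMSO, and Hill fits gave IC50.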

The nature of assay [10]: qHTS assay for small molecule disruptors of the mitochondrial membrane potential - 1 hr assay (AID 651754; calls by dose curve; note: % is set by controls: 0 for no effect and ±100 for the full control effect; nearly all actives have a fitted effect of over 35% in size). In a few lines:
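Mitochondrial potential in living HepG2 cells after 1 hr compound treatment at 37C was read with Mito-MPS dye added for a further 30 min. Red aggregate and green monomer fluorescence were measured; loss of potential leaves dye as cytoplasmic monomers.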

A short description of assay [11]: qHTS assay for small molecule activators of the human pregnane X receptor (PXR) signaling pathway (AID 720659; call rule not given here; note: 0% is about no effect).
Assay [12] concerns the target Retinoic acid receptor RXR-alpha (Homo sapiens) (UniProt P19793). The experiment in a line: qHTS assay for small molecule antagonists of retinoid X receptor alpha signaling (AID 588546; active = well fitted inhibition curve with a large enough effect in the signal ratio, with a control signal flat, not every such curve was filed as active; the % refers to the signal ratio; note: % is set by controls: 0 for no effect and ±100 for the full control effect). To be noted: HEK293T RXRa-UAS-bla, beta-lactamase ratio, antagonist mode. In a few lines: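 Beta-lactamase reporter inhibition, read as CCF4 fluorescence ratio (ex 405, em 460/530 nm) after 2 h at RT. HEK293T UAS-bla cells, 2500/well, were stimulated with 9-cis-RA at 500 or 100 nM final alongside test compound for 18 h at 37 C.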

Assay [13] in a line: qHTS assay for small molecule activators of the p53 signaling pathway (AID 651743; active = well fitted activation curve with a large enough effect in the signal ratio, not every such curve was filed as active; the % refers to the signal ratio; note: % of control where 0% means no effect). To be noted: HCT-116 p53RE-bla, beta-lactamase FRET ratio, 16 h; activation: stronger effect = higher value. In a few lines:
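Following 16 hours of compound exposure at 37 C, HCT-116 cells bearing the p53RE-bla reporter were loaded with LiveBLAzer B/G FRET substrate for 2 hours at room temperature and fluorescence intensity was recorded.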

For assay [14], the target named is Ubiquitin carboxyl-terminal hydrolase 1 (Homo sapiens) (UniProt O94782). Put plainly: Inhibitors of USP1/UAF1: Pilot qHTS (AID 504865). Note: nearly all actives have a fitted effect of over 35% in size. Note: potency is the fitted concentration of half-maximal effect. In a few lines: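 Deubiquitinase activity followed as kinetic rhodamine fluorescence release from 150 nM Ub-Rho. 1 nM USP1/UAF1 with compound, after 15 min room-temperature preincubation, in HEPES pH 7.8 buffer containing TCEP, EDTA, BSA and Tween-20.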
Ubiquitin carboxyl-terminal hydrolase 1 (Homo sapiens), sequence (O94782 whole entry, looked up): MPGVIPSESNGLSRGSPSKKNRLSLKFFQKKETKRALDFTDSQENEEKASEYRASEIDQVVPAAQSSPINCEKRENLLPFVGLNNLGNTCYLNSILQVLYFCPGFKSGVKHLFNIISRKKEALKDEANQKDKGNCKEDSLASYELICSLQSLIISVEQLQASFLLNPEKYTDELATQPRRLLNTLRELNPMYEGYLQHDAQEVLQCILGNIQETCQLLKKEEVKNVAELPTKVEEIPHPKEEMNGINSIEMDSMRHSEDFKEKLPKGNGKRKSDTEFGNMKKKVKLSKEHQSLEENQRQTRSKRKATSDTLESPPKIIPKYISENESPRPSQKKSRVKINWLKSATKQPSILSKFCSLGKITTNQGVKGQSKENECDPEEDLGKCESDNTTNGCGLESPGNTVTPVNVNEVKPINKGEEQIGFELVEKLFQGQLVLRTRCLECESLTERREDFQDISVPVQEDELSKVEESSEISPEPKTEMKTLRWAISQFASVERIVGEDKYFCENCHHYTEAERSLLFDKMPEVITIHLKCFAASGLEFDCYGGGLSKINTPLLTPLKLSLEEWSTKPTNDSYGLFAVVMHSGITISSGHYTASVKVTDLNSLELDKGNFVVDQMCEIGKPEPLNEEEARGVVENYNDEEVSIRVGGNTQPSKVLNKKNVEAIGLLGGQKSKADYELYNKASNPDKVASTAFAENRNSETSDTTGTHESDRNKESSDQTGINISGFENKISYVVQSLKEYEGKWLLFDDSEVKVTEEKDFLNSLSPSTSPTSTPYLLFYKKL

For the next assay, the system named is CP215. The experiment in a line: qHTS profiling for inhibitors of Plasmodium falciparum proliferation (AID 504749). Note: nearly all actives have a fitted effect of over 60% in size. Note: potency is the fitted concentration of half-maximal effect. To be noted: P. falciparum in erythrocytes, SYBR Green DNA, 72 h; series mostly up to 28.7 µM. In a few lines:
(§2)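 Each compound contacts P. falciparum-infected red blood cells for 72 h at 37 C; lysis buffer (Tris, EDTA, saponin, Triton X, SYBR Green I) is added and fluorescence measured next morning; values normalized to controls.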

The next assay deals with CP250. The assay is described as above. To be noted: P. falciparum in erythrocytes, SYBR Green DNA, 72 h; series mostly up to 28.7 µM. In a few lines: as §2
The next assay has as its system P93_24. The description is as above. To be noted: P. falciparum in erythrocytes, SYBR Green DNA, 72 h; series mostly up to 28.7 µM. In a few lines: as §2
The next assay has as its system TAB113. Described as above. To be noted: P. falciparum in erythrocytes, SYBR Green DNA, 72 h; series mostly up to 28.7 µM. In a few lines:
as §2

In another assay the test system is TAB165. Described as above. To be noted: P. falciparum in erythrocytes, SYBR Green DNA, 72 h; series mostly up to 28.7 µM. In a few lines: as §2
Assay [15] addresses Mitogen-activated protein kinase 10 (Mus musculus) (UniProt Q61831). Put plainly: JNK3 AlphaScreen Assay (AID 530; active = well fitted curve in either direction with a large enough effect, not every such curve was filed as active;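 note: kinase came from lysate of stimulated human HepG2 cells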; note: potency is the fitted concentration of half-maximal effect). In a few lines:
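Activity was read by AlphaScreen after JNK3-containing HepG2 lysate (cytokine pre-activated) phosphorylated biotinylated GST-cJun with 10 uM ATP at room temperature. Phospho-Ser73 cJun antibody with Protein-A acceptor beads provided detection.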

Nuclear receptor ROR-gamma (Homo sapiens), sequence (P51449 whole entry, looked up): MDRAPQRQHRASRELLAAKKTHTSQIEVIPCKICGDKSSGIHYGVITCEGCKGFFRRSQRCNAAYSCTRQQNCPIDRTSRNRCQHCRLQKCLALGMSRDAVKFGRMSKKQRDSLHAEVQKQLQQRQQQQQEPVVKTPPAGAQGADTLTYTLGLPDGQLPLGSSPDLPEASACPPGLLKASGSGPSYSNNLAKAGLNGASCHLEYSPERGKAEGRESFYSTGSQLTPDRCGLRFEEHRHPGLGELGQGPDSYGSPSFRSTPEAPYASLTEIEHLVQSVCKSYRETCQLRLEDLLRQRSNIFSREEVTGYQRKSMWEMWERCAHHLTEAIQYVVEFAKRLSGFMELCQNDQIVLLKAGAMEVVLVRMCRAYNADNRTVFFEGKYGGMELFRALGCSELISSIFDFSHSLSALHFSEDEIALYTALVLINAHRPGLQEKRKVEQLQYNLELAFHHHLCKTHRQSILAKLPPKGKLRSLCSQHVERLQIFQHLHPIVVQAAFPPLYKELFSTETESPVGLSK
Peroxisome proliferator-activated receptor delta (Homo sapiens), sequence (Q03181 whole entry, looked up): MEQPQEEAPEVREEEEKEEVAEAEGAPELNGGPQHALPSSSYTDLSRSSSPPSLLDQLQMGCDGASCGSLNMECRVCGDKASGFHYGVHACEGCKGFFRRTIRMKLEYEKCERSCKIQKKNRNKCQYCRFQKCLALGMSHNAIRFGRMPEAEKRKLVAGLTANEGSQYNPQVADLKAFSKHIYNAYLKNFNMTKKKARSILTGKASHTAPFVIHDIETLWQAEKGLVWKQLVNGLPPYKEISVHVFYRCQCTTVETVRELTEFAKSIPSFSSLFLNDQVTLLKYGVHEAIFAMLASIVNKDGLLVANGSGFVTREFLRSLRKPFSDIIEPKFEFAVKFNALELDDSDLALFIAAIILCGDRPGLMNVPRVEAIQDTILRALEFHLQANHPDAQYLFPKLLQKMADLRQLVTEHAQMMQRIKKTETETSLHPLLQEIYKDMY
Glucocorticoid receptor (Homo sapiens), sequence (P04150 whole entry, looked up): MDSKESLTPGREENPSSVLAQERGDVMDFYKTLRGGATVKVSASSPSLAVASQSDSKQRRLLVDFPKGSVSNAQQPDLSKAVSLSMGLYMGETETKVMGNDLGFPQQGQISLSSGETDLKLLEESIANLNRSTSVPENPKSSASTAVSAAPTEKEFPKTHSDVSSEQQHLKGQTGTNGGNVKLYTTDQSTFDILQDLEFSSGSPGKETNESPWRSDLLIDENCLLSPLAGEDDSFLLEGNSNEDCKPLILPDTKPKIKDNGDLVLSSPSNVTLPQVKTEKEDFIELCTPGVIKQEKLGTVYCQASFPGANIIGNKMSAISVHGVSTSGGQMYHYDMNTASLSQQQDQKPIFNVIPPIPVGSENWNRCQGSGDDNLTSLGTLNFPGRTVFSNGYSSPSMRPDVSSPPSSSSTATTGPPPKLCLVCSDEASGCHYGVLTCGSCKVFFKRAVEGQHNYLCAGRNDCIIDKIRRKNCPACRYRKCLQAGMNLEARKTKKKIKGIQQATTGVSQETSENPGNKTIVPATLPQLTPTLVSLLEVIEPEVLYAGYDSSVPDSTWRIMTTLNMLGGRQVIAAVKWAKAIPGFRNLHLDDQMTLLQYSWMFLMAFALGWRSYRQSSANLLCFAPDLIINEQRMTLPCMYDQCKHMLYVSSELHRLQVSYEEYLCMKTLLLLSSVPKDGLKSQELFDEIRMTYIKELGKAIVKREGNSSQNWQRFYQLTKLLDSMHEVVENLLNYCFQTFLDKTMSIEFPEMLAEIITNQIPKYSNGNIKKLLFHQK
Estrogen receptor (Homo sapiens), sequence (P03372 whole entry, looked up): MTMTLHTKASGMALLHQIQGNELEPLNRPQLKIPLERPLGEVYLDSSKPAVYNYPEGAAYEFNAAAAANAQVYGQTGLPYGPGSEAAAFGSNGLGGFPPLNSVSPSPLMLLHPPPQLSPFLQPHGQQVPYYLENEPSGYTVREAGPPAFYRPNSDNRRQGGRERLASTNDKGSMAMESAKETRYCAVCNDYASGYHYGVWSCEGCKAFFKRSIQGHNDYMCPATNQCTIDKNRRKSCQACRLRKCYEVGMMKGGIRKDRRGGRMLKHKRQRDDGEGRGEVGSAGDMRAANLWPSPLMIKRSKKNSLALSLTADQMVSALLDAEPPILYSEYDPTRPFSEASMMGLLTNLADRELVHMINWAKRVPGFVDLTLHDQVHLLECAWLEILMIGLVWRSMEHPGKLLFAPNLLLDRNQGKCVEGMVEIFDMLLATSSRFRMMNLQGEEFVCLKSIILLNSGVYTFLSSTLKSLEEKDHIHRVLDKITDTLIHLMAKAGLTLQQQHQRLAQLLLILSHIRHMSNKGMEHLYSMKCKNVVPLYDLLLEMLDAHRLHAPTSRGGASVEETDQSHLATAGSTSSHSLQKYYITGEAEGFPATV
Vitamin D3 receptor (Homo sapiens), sequence (P11473 whole entry, looked up): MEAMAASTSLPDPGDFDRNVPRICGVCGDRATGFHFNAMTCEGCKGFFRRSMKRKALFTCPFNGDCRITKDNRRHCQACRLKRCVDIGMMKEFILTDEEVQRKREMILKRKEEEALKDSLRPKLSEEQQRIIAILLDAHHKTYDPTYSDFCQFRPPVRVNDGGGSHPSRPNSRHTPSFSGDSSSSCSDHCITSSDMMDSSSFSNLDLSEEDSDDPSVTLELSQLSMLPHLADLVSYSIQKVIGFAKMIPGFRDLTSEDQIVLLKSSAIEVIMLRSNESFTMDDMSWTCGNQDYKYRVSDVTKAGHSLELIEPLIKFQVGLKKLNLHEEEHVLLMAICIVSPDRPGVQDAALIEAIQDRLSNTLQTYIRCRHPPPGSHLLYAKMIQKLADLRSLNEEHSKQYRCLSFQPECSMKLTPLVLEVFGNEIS
Retinoic acid receptor RXR-alpha (Homo sapiens), sequence (P19793 whole entry, looked up): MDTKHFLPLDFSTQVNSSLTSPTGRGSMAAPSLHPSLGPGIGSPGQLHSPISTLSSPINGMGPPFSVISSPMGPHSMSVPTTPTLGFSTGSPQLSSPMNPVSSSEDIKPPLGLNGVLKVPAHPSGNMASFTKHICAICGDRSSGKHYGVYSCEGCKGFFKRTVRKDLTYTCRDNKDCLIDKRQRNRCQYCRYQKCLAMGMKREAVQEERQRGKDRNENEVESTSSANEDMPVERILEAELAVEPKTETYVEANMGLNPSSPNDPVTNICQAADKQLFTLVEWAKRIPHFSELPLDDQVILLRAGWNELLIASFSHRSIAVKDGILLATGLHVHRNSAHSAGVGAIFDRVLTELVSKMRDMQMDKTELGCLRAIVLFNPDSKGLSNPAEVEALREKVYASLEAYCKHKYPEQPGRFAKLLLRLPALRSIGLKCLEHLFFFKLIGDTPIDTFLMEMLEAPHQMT

Turning to `O=C(O)c1ccccc1C(c1ccc(O)cc1)c1ccc(O)cc1`, the Potency result in assay [1], in assay [3], in assay [5] and in assay [6] was “inactive” in each case. The activation in assay [2] is -2.81% (inactive) and -6.49% (inactive). Moreover, the max response in assay [4] was 8.38% and 8.06%.
In the case of `O=NCc1ccc([N+](=O)[O-])o1`, the Potency entry in assay [7] and in [8] was “inactive” each time.
Consider `O=S(=O)(O)c1ccccc1`, for which, in [2], the activation was -5.18% (inactive). The Potency entry in assay [3], in [5], in assay [10] and in assay [6] was “inactive” each time. The max response in assay [4] was found to be 1.28%. Moreover, the result in [9] and in assay [11] was inactive.
`c1ccc2scnc2c1`: the Potency entry in assay [1], in assay [3], in assay [5], in assay [10] and in assay [6] was “inactive” each time. In addition, the activation is -6.61% (inactive) in assay [2] and 0.66% (inactive) in [13]. The max response in [4] is 3.24%; in assay [12], -2.82% (inactive). Further, the call in [9] and in assay [11] was inactive.
With `CCC(C)CCCCC(=O)NC(CCN)C(=O)NC(C(=O)NC(CCN)C(=O)NC1CCNC(=O)C(C(C)O)NC(=O)C(CCN)NC(=O)C(CCN)NC(=O)C(CC(C)C)NC(=O)C(Cc2ccccc2)NC(=O)C(CCN)NC1=O)C(C)O` (configuration not stated) ({Octanoyl(6-Me)}-[Dab]T[Dab][Dab][Dab]FL[Dab][Dab]T; lactam 4-C; configuration not given here), in assay [14], the Potency is 50.1 µM (active). Further, the Potency result (in [8]; in the assay with CP215; in the assay on CP250) was “inactive” throughout.
For `CC1CCC(C(C)C)C(OC(=O)c2ccccc2O)C1` (configuration not stated), the Potency entry (in assay [7]; in assay [8]; in the assay with CP215; in the assay with CP250; with P93_24; in the assay on TAB113) was “inactive” in each case. Also, the Potency entry with TAB165 was “inactive”.
On to `CCN1/C(=C/C=C/C=C/c2sc3ccccc3[n+]2CC)Sc2ccccc21`, for which the Potency in assay [14] is 22.4 µM (active); in [7], 7.21 µM (active); in the assay with CP215, 6.75 µM (active); with CP250 it was 3.98 µM (active); in the assay on P93_24, 3.55 µM (active); with TAB113, 5.01 µM (active). In addition, the Potency in the assay on TAB165 is 3.98 µM (active).
For the compound `CC(=O)O[C@@]12CO[C@@H]1C[C@H](O)[C@@]1(C)C(=O)[C@H](O)C3=C(C)[C@@H](OC(=O)C(O)[C@@H](NC(=O)OC(C)(C)C)c4ccccc4)C[C@@](O)([C@@H](OC(=O)c4ccccc4)[C@H]21)C3(C)C` (some centres not stated), the Potency entry in assay [14] is “inactive”. Also, the Potency was 0.0675 µM (active) with CP215, 0.0562 µM (active) in the assay with P93_24, 0.0316 µM (active) with TAB113 and 0.141 µM (active) in the assay with TAB165.
Consider `Cc1cc(CC(C)CC(C)(C)C)n(O)c(=O)c1` (configuration not stated), for which the Potency is 2.51 µM (active) in assay [8]; 2.13 µM (active) with CP215; 1.12 µM (active) with CP250; 2.24 µM (active) in the assay with P93_24; 2.82 µM (active) in the assay on TAB113; 1.78 µM (active) in the assay on TAB165.
On to `CCC(=O)O[C@@H](OP(=O)(CCCCc1ccccc1)CC(=O)N1C[C@H](C2CCCCC2)C[C@H]1C(=O)O)C(C)C` (some centres not stated), for which the Potency result (in assay [7]; in the assay on CP215; with CP250; in the assay with TAB113; in the assay on TAB165) was “inactive” each time.
In the case of `O=c1cc(-c2cccc(O)c2)oc2c(O)c(O)ccc12`, the Potency in assay [15] was 7.94 µM (active).
Regarding `CO[C@@H]1[C@@H](OC2OC(C)C(OC3CC(C)(O)C(OC(=O)CC(C)C)C(C)O3)C(N(C)C)C2O)[C@@H](CC=O)C[C@@H](C)C(=O)/C=C\C2O[C@H]2C[C@@H](C)OC(=O)C[C@H]1OC(C)=O` (some centres not stated), the Potency result in assay [14], in [7] and in [8] was “inactive” each time. Further, the Potency is 10 µM (active) in the assay with CP250, 8.91 µM (active) in the assay with P93_24 and 12.6 µM (active) in the assay with TAB113.
On to `O=C1CCc2ccccc2O1`, for which the Potency result in assay [15], in assay [3] and in assay [10] was “inactive” each time. Moreover, the results for the activation in assay [2] and in assay [13] were -2.22% (inactive) and -0.942% (inactive), respectively. Also, in [12], the max response is 0.0036% (inactive). In addition, the call in [11] was inactive.
On to `CO/N=C(/C(=O)N[C@@H]1C(=O)N2C(C(=O)O)=CCS[C@H]12)c1csc(N)n1`, for which the Potency entry (in assay [7]; in [8]; in the assay on CP215; in the assay with CP250; with P93_24; in the assay with TAB113) was “inactive” each time. Also, the Potency entry in the assay with TAB165 was “inactive”.
